# Assay results taken from PubChem BioAssay AID602179 (National Center for Advancing Translational Sciences (NCATS), 2012).
# Among all 390,000 compounds or so, about 360 (0.092%) were called active. This is one part of a sample in which actives are shown more often than they occur. Unmarked numbers belong to inactive results. The call rests on the fitted dose curve; in most records, active means well fitted inhibition curve with a large enough effect; inconclusive means small, poorly fitted or top-dose-only effect; inactive means no such curve, though single readings can be large or run the other way.
# Target: Isocitrate dehydrogenase [NADP] cytoplasmic (Homo sapiens) (UniProt O75874)
# Assay: qHTS for Inhibitors of mutant isocitrate dehydrogenase 1 (IDH1): qHTS; further: nearly all actives have a fitted effect of over 65% in size
# Conditions: IDH1-R132H enzyme, NADPH consumption, diaphorase/resazurin fluorescence; series mostly up to 76.6 µM; activity change, negative = inhibition: at the top concentration
# Description: Unbiased genomic sequencing for 22 glioma genomes found recurrent mutation of isocitrate dehydrogenase 1 (IDH1) on chromosome 2q33-a gene encoding the cytosolic isoform of IIDH1associated with the tricarboxylic acid cycle (TCA) that catalyzes the oxidative decarboxylation of isocitrate, yielding alpha-ketoglutarate and CO2 via NADP+ to NADPH conversion. Subsequent studies confirmed the recurrent IDH mutations in up to 70% of secondary gliomas and in 10% of AML cases. […] This in effect defines IDH1 as an oncogene, and provides an extraordinary opportunity to discover chemical probes against mutant IDH1 that may translate into much needed new therapies for glioma and AML patients. […] NIH Chemical Genomics Center [NCGC] NIH Molecular Libraries Probe Centers Network [MLPCN] MLPCN Grant: DA032129 Assay Submitter (PI): Lenny Dang, Agios Pharmaceuticals
# IDH1-R132H (0.5 ug/mL) was dispensed into black, solid-bottom 1536-well plates at 3 uL/well in 20 mM Tris-HCl (pH 7.5), 150 mM NaCl, 10 mM MgCl2, 4 mM beta-ME, and 0.05% protease-free BSA. Then, 23 nL of compounds or DMSO were delivered to each well using a pin tool. A pre-read was run on the Viewlux to identify fluorescent compounds (540 nm excitation filter, 598 nm emission filter, bodipy mirror and 2 second exposure). After 30 minutes of incubation with compound, 3 uL of substrate mix were dispensed (0.016 mM NADPH, 2 mM alpha-KG, 20 mM Tris-HCl (pH 7.5), 150 mM NaCl, 10 mM MgCl2, and 0.05% protease-free BSA). Plates were spun for 1 min at 1000xg and incubated at room temperature for 80 min. Then 1.5 uL of each detection reagent component for the coupling system were added (0.12 mg/mL diaphorase and 0.072 mM resazurin, each in 20 mM Tris-HCl (pH 7.5), 150 mM NaCl, 10 mM MgCl2, and 0.05% protease-free BSA ) The protein, substrate and two detection components were maintained at 4 °C throughout the screen. Additionally, the substrate and resazurin reagents were protected from light. The plates were measured on an Envision plate reader for fluorescence signal using a 540 nm excitation filter and 590 nm emission filter with 10 flashes. 1x and 0x (no-enzyme) IDH1-R132H enzyme control were used to normalize %Activity of identified inhibitors; 0x enzyme values corresponded to 100% Activity (full inhibition), while 1x IDH1-R132H enzyme values were used to normalize 0%Activity (no inhibition). Concentration-response curves were fitted to the signals arising from the resulting fluorescence. The concentration-effect curves were then classified based on curve quality (r2), response magnitude and degree of measured activity, and compounds were subsequently categorized based on their curve class. […] Keywords: isocitrate dehydrogenase, IDH1, IDH1-R132H, MLSMR, MLPCN, NIH Roadmap, qHTS, NCGC
# Potency means the concentration at half of the fitted maximal effect.
# Sequence of Isocitrate dehydrogenase [NADP] cytoplasmic (Homo sapiens) (O75874 whole entry R132H, change not shown): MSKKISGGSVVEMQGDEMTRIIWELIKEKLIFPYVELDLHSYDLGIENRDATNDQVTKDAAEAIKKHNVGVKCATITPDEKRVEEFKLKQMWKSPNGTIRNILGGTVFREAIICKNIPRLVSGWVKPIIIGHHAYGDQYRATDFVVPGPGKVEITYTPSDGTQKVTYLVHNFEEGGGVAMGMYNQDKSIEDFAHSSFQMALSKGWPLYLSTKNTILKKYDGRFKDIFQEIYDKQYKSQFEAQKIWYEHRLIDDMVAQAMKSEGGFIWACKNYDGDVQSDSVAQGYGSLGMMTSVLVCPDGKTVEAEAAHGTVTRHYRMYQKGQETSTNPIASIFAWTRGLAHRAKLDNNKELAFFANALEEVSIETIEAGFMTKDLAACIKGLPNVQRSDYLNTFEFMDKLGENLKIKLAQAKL
Structure (SMILES),"activity change, negative = inhibition",Potency
COc1ccc(-c2nc(Cn3c(=O)cc(C)c4c(C)nn(-c5ccccc5)c43)c(C)o2)cc1OC,14.5%,–
COC(=O)c1c(-c2ccsc2)oc2ccc(-c3cc(OC)c(OC)c(OC)c3)cc12,18.5%,–
COc1ccccc1NC(=O)C1=C(C)Nc2nc(SCC(=O)c3ccc(C)cc3)nn2C1c1ccccc1C (stereo not drawn),9.04%,–
Cc1ccc(C(=O)N2c3ncnn3C3(CCCCC3)[C@@H]3CCCC[C@@H]32)cc1,-7.57%,–
CN(C)c1cccc(C(=O)Nc2nc3ccc(S(=O)(=O)NC(C)(C)C)cc3s2)c1,-9.07%,–
Cc1ccc(C)c(NC(=O)C2CCCN(S(=O)(=O)c3cn(C)cn3)C2)c1 (stereo not drawn),-0.0051%,–
Cc1ccc(C(=O)Nc2ccc(C(=O)O)cc2)cc1S(=O)(=O)Nc1ccccc1,8.34%,–
Cc1ccc(C)c(Cn2c(C)c(CNCc3ccc(F)cc3)c(C(=O)O)c2C)c1,-3.26%,–
O=C(NCCc1ccc(Cl)cc1)c1ccc2nc(CCc3ccccc3)oc2c1,-6.32%,–
CCCN1C(=O)C(Cc2nc3ccccc3c(=O)n2-c2ccccc2)c2cc(C)ccc21 (stereo not drawn),-1.15%,–
COc1ccc(CCNC(=O)c2ccc3c(c2)nc(C)n3-c2ccc(Br)cc2)cc1OC,6.54%,–
CCCn1c(NCc2ccccc2F)nc2ccccc21,17.3%,–
CCCCN(CC)CCCNC(=O)c1nn(C)c2c1CSc1ccccc1-2,-11.4%,–
Cc1cc(C)c2oc(C(=O)Nc3ccc(S(=O)(=O)N(C)c4ccccc4)cc3)cc(=O)c2c1,1.76%,–
Cc1ccc2c(c1)N(C(=O)Nc1ccc(Br)cc1F)CCO2,26.6%,–
CSc1ccc(C2c3c(oc4ccccc4c3=O)C(=O)N2CCCN2CCOCC2)cc1 (stereo not drawn),-26.3%,–
COC(=O)c1sc2ncccc2c1-n1c(C)ccc1C,-12.6%,–
O=C1N(Cc2ccccc2)c2ccc(Cl)cc2C1(O)c1c[nH]c2ccccc12 (stereo not drawn),7.28%,–
CCc1ccc(C2C(C(=O)Nc3ccccc3)=C(C)Nc3c(C(=O)Nc4ccc(C)cc4)cnn32)cc1 (stereo not drawn),-18.3%,–
O=C1Cc2cc(S(=O)(=O)Nc3ccc(OC(F)(F)F)cc3)cc3c2N1CCC3,9.9%,–

Structure (SMILES),"activity change, negative = inhibition",Potency
O=C(CN1C(=O)COc2ccc(S(=O)(=O)N3CCCCCC3)cc21)N1CCN(c2cccc(C(F)(F)F)c2)CC1,0.874%,–
COC(=O)c1ccc(-c2c(-c3ccccc3)ncc3cc(OC)c(OC)cc23)cc1,–,39.8 µM (active)
Cc1ccc(CN2CCC(CNC(=O)c3cnn(-c4ccc(C)cc4)c3C3CCN(C(=O)OC(C)(C)C)CC3)CC2)cc1,0.407%,–
O=C(CN1c2ccccc2S(=O)(=O)c2ccccc21)Nc1cccc(C(F)(F)F)c1,-11.9%,–
CCOC(=O)c1c(C)oc2nc(C)nc(N(CC(C)C)CC(C)C)c12,-5.12%,–
CC1CCCCN1S(=O)(=O)c1ccc(F)c(C(=O)Nc2ccccc2C(F)(F)F)c1 (stereo not drawn),-7.74%,–
O=C(Nc1c(-c2ccc(F)cc2)nc2ccccn12)c1cccc(F)c1,-3.61%,–
COc1ccc(CN(C(=O)CSc2nnc(-c3ccc(OC)c(OC)c3)o2)c2ccc(F)cc2)cc1,3.1%,–
O=C(Cn1c(=O)n(-c2ccc(F)cc2)c(=O)c2sc3ccccc3c21)NC1CCCC1,5.77%,–
CCN(CCCCOC(=O)c1ccc(OC)c(OC)c1)C(C)Cc1ccc(OC)cc1 (stereo not drawn),1.03%,–
COC(=O)c1cc(NC(=O)c2cnc(SC)nc2-c2ccccc2)cc(C(=O)OC)c1,1.46%,–
Oc1ccc(-c2nc3ccc(Cl)cn3c2Nc2ccc3c(c2)OCO3)cc1,-2.86%,–
O=C(Cn1c(=O)nc(-c2ccccc2)c2cc(Cl)ccc21)NCc1ccc(Cl)cc1,-8.72%,–
COCCNC(=O)c1ccc2c(c1)N(Cc1cccc(Cl)c1)C(=O)c1ccccc1S2(=O)=O,-14.2%,–
Cc1ccc(CNC(=O)CSc2c3c(nc4cc(Cl)ccc24)CCCC3)cc1,12.5%,–
COc1ccc(-c2nnc(SCC(=O)Nc3ccccc3C)o2)cc1OC,-3.15%,–
COc1cccc(-n2ccn(CC(=O)NCc3ccc(C)cc3)c(=O)c2=O)c1,-2.1%,–
COc1cc2ccccc2cc1C(=O)Nc1cccc(-c2nc3ccccc3o2)c1,-0.407%,–
COc1cccc(CC(=O)OCC(=O)NCc2ccc3c(c2)OCO3)c1,-1.17%,–
Cc1ccc(-c2ccc(CCC(=O)O)n2-c2ccc(C(N)=O)cc2)cc1,-7.5%,–

Structure (SMILES),"activity change, negative = inhibition",Potency
Cc1ccc(OCC(=O)OCc2cc(=O)n3nc(C4CC4)sc3n2)cc1C,1.02%,–
COc1ccc(Cl)cc1NC(=O)CCn1c(=O)c2cccn2c2ccccc21,15.1%,–
O=C(CSc1nc(=O)[nH]c2c1CCCC2)Nc1cc(C(F)(F)F)ccc1Cl,1.58%,–
CCCn1c2ccccc2c2cnn(CC(=O)N(CC)c3cc(C)ccc3C)c(=O)c21,-8.48%,–
Cc1nc2ccn(Cc3cccs3)c(=O)c2cc1C(=O)NCc1ccc(Cl)cc1,-1.97%,–
COc1cccc(CNC(=O)C(NS(=O)(=O)c2ccc3nc(C)sc3c2)C(C)C)c1 (stereo not drawn),2.39%,–
CCOC(=O)c1c(C)n(S(=O)(=O)c2ccc(C)cc2C)c2ccc(NS(=O)(=O)c3ccc(C)cc3C)cc12,-0.772%,–
O=c1cc(CSc2ncn[nH]2)[nH]c2ccc(F)cc12,11.8%,–
COc1ccc(Cn2ccn(Cc3cccc(OC)c3)c(=O)c2=O)cc1,-4.83%,–
O=C(NC(Nc1nc2ccc([N+](=O)[O-])cc2s1)(C(F)(F)F)C(F)(F)F)c1ccccc1,–,9.27 µM (active)
O=c1c(=O)n(Cc2c(F)cccc2Cl)ccn1Cc1ccccc1,-0.719%,–
CCOc1ccc(CNC(=O)Cn2cc3c(n2)-c2c(oc(C(=O)N4CCCC4)c2C)CC3)cc1,-2.43%,–
Cc1cc(N2CCN(c3cccc(C(F)(F)F)c3)CC2)n2nc(-c3ccccc3)nc2n1,-9.04%,–
COc1cc(C(=O)N(Cc2ccc(C(C)C)cc2)C2CCS(=O)(=O)C2)cc(OC)c1OC (stereo not drawn),8.8%,–
CCn1c(=O)cc(OCC(=O)Nc2cc(Cl)c(OC)cc2OC)c2ccccc21,-5.22%,–
CCOC(=O)c1ccc(NC(=O)Cn2c(=O)cc(C)c3c(C)nn(-c4cccc(F)c4)c32)cc1,2.76%,–
CCOc1ccc(Nc2oc(/C=C/c3ccc(F)cc3)nc2C#N)cc1,0%,–
CCOC(=O)c1ccc(N2C(=O)c3n[nH]c(C)c3C2c2ccc(O)c(OC)c2)cc1 (stereo not drawn),8.11%,–
